# Test results published in PubChem BioAssay (EPA / NIEHS).
# Inconclusive results are not listed. Active and inactive are the calls of the source. The calls were made as follows, unless noted: active = hit-call score of the fitted dose curve at least 0.9, where 1 is the maximum; inconclusive = response in the unintended direction; inactive = score below 0.9.
# Test system: not listed separately
# Assay: ATG_M_32_TRANS: Attagene TRANS-FACTORIAL HepG2 Assay for M32 Transcription Factor (Internal Marker) (AID 2282984);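 also: transcript level of a background control reporter unit measured by RT-PCR and capillary electrophoresis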
# Conditions: HepG2 Attagene TRANS M32 internal marker reporter
# How it was run: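 Fluorescence-detected mRNA induction, HepG2 liver cells, 24 h after dosing. Multiple GAL4-UAS reporter units introduced by transient transfection; background-control endpoint analysed for gain of signal against DMSO.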
row,SMILES,outcome
1,CC[C@H](C)[C@H]1O[C@]2(C=C[C@@H]1C)C[C@@H]1C[C@@H](C/C=C(\C)[C@@H](O[C@H]3C[C@H](OC)[C@@H](O[C@H]4C[C@H](OC)[C@@H](NC)[C@H](C)O4)[C@H](C)O3)[C@@H](C)/C=C/C=C3\CO[C@@H]4[C@H](O)C(C)=C[C@@H](C(=O)O1)[C@]34O)O2,inactive
2,CON=C(C(=O)OC)c1ccccc1CON=C(C)c1cccc(C(F)(F)F)c1,inactive
3,CC(COc1ccc(Oc2ccccc2)cc1)Oc1ccccn1 (stereo not drawn),inactive
4,CCCCN(CC)c1c([N+](=O)[O-])cc(C(F)(F)F)cc1[N+](=O)[O-],inactive
5,COc1cc(OC)nc(Sc2cccc(Cl)c2C(=O)O)n1,inactive
6,CC(C)N(C(=O)SCC(Cl)=C(Cl)Cl)C(C)C,inactive
7,Cc1cc(C2CC2)nc(Nc2ccccc2)n1,inactive
8,C#CC(C)(C)NC(=O)c1cc(Cl)cc(Cl)c1,inactive
9,Cc1ccn2nc(S(=O)(=O)Nc3c(F)cccc3F)nc2n1,inactive
10,CCc1cccc(C)c1N(C(=O)CCl)C(C)COC (stereo not drawn),inactive
11,CCOP(=O)(SC(C)CC)N1CCSC1=O (stereo not drawn),inactive
12,CCCSP(=O)(OCC)Oc1ccc(Br)cc1Cl (stereo not drawn),inactive
13,Nc1c(Cl)cc([N+](=O)[O-])cc1Cl,inactive
14,O=[N+]([O-])c1cc(C(F)(F)F)c(Cl)c([N+](=O)[O-])c1Nc1ncc(C(F)(F)F)cc1Cl,inactive
15,CCC(CC)Nc1c([N+](=O)[O-])cc(C)c(C)c1[N+](=O)[O-],inactive
16,CNC(=O)Oc1cccc2c1OC(C)(C)O2,inactive
17,CCOP(=S)(OCC)OC(Cl)C(Cl)(Cl)Cl (stereo not drawn),inactive
18,CCC(=O)Nc1ccc(Cl)c(Cl)c1,inactive
19,CSc1nc(NC(C)C)nc(NC(C)C)n1,inactive
20,CCOP(=O)(NC(C)C)Oc1ccc(SC)c(C)c1 (stereo not drawn),inactive
21,CCCCSP(=O)(SCCCC)SCCCC,inactive
22,N#CSCSC#N,inactive
23,C#CCC1=C(C)C(OC(=O)C2C(C=C(C)C)C2(C)C)CC1=O (stereo not drawn),inactive
24,COP(=O)(OC)C(O)C(Cl)(Cl)Cl (stereo not drawn),inactive
25,CCCCOC(=O)[C@@H](C)Oc1ccc(Oc2ccc(C#N)cc2F)cc1,inactive

# Target: Nuclear receptor subfamily 4 group A member 2 (Homo sapiens) (UniProt P43354)
# Sequence (P43354 whole entry, looked up): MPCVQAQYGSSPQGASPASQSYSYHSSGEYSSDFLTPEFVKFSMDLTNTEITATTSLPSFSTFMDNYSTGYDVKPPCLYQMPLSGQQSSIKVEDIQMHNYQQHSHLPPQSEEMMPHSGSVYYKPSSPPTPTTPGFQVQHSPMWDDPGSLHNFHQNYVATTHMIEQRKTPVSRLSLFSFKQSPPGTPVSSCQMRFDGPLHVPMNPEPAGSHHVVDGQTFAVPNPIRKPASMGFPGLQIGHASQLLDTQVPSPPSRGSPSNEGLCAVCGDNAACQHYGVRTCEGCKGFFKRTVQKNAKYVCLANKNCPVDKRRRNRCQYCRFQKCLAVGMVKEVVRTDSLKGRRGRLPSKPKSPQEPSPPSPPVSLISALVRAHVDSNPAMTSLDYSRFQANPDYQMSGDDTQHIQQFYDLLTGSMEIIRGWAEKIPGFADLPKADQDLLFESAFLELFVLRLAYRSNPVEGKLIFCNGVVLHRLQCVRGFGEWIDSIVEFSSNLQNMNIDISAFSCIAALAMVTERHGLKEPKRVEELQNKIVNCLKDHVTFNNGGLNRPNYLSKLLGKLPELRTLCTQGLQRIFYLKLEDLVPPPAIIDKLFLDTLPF
# Assay: ATG_NURR1_TRANS: Attagene TRANS-FACTORIAL HepG2 Assay for human Nuclear Receptor Related Protein 1 (NURR1) (AID 2282985)
# Conditions: HepG2 Attagene TRANS reporter, mRNA readout
# How it was run: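 Chimeric NR-Gal4 proteins were expressed in human HepG2 cells bearing GAL4-UAS reporter units, and induced reporter mRNA was quantified 24 h post-dosing by RT-PCR and capillary electrophoresis.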
row,SMILES,outcome
1,CC(COc1ccc(Oc2ccccc2)cc1)Oc1ccccn1 (stereo not drawn),inactive
2,CCCCN(CC)c1c([N+](=O)[O-])cc(C(F)(F)F)cc1[N+](=O)[O-],inactive
3,COc1cc(OC)nc(Sc2cccc(Cl)c2C(=O)O)n1,inactive
4,CC(C)N(C(=O)SCC(Cl)=C(Cl)Cl)C(C)C,inactive
5,Cc1cc(C2CC2)nc(Nc2ccccc2)n1,inactive
6,C#CC(C)(C)NC(=O)c1cc(Cl)cc(Cl)c1,inactive
7,CCCSP(=O)(OCC)Oc1ccc(Br)cc1Cl (stereo not drawn),inactive
8,CCCSP(=O)(OCC)SCCC,inactive
9,O=[N+]([O-])c1cc(C(F)(F)F)c(Cl)c([N+](=O)[O-])c1Nc1ncc(C(F)(F)F)cc1Cl,inactive
10,CCC(CC)Nc1c([N+](=O)[O-])cc(C)c(C)c1[N+](=O)[O-],inactive
11,CCOP(=S)(OCC)OC(Cl)C(Cl)(Cl)Cl (stereo not drawn),inactive
12,CCC(=O)Nc1ccc(Cl)c(Cl)c1,inactive
13,CSc1nc(NC(C)C)nc(NC(C)C)n1,inactive
14,CCCOc1nn(C(=O)NS(=O)(=O)c2ccccc2C(=O)OC)c(=O)n1C,inactive
15,CCCCSP(=O)(SCCCC)SCCCC,inactive
16,N#CSCSC#N,inactive
17,C#CCC1=C(C)C(OC(=O)C2C(C=C(C)C)C2(C)C)CC1=O (stereo not drawn),inactive
18,CC1(C(=O)Nc2ccc(O)c(Cl)c2Cl)CCCCC1,inactive

# Target: Transcriptional activator Myb (Homo sapiens) (UniProt P10242)
# Sequence (P10242 whole entry, looked up): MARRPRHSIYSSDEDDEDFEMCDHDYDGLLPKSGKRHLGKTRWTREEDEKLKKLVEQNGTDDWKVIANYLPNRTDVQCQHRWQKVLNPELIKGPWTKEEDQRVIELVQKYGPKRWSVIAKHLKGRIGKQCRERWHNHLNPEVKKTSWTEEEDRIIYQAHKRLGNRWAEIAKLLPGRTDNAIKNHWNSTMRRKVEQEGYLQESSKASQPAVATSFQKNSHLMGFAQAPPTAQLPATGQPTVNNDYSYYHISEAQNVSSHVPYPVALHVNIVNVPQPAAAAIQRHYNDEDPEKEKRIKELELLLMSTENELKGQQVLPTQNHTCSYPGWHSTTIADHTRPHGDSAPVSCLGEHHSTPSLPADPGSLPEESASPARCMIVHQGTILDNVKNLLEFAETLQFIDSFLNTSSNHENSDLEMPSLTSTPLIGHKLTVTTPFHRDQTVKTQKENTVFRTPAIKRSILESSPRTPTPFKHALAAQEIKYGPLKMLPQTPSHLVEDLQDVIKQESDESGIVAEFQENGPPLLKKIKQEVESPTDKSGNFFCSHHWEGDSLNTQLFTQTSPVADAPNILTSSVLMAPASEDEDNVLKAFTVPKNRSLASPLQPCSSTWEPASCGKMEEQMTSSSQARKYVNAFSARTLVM
# Assay: ATG_Myb_CIS: Attagene CIS-FACTORIAL HepG2 Assay for human Myeloblastosis (Myb) Proto-Oncogene Transcription Factor (AID 2282986; active = hit-call score of the fitted dose curve at least 0.9, where 1 is the maximum; inactive = score below 0.9)
# Conditions: HepG2 Attagene CIS-FACTORIAL Myb reporter transcription; actives raise or lower the signal
# How it was run: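 After 24 h of compound dosing, total RNA from transfected HepG2 cells is reverse-transcribed and the reporter sequences amplified, labeled and separated by capillary electrophoresis. Values come from bidirectional fitting against DMSO.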
SMILES,outcome,AC50
CC[C@H](C)[C@H]1O[C@]2(C=C[C@@H]1C)C[C@@H]1C[C@@H](C/C=C(\C)[C@@H](O[C@H]3C[C@H](OC)[C@@H](O[C@H]4C[C@H](OC)[C@@H](NC)[C@H](C)O4)[C@H](C)O3)[C@@H](C)/C=C/C=C3\CO[C@@H]4[C@H](O)C(C)=C[C@@H](C(=O)O1)[C@]34O)O2,inactive,–
CON=C(C(=O)OC)c1ccccc1CON=C(C)c1cccc(C(F)(F)F)c1,inactive,–
CC(COc1ccc(Oc2ccccc2)cc1)Oc1ccccn1 (stereo not drawn),inactive,–
CCCCN(CC)c1c([N+](=O)[O-])cc(C(F)(F)F)cc1[N+](=O)[O-],inactive,–
CCc1cnc(C2=NC(C)(C(C)C)C(=O)N2)c(C(=O)O)c1 (stereo not drawn),inactive,–
COc1cc(OC)nc(Sc2cccc(Cl)c2C(=O)O)n1,inactive,–
COP(=O)(NC(C)=O)SC (stereo not drawn),inactive,–
COP(=O)(OC)SCn1c(=O)oc2cc(Cl)cnc21,inactive,–
CC(C)N(C(=O)SCC(Cl)=C(Cl)Cl)C(C)C,inactive,–
Cc1cc(C2CC2)nc(Nc2ccccc2)n1,–,79.1 µM (active)
C#CC(C)(C)NC(=O)c1cc(Cl)cc(Cl)c1,inactive,–
Cc1ccn2nc(S(=O)(=O)Nc3c(F)cccc3F)nc2n1,inactive,–
CCc1cccc(C)c1N(C(=O)CCl)C(C)COC (stereo not drawn),inactive,–
CCc1cccc(CC)c1N(COC)C(=O)CCl,inactive,–
CCOP(=O)(SC(C)CC)N1CCSC1=O (stereo not drawn),inactive,–
CCOP(=S)(Oc1cnc(C(C)(C)C)nc1)OC(C)C (stereo not drawn),inactive,–
CCCSP(=O)(OCC)Oc1ccc(Br)cc1Cl (stereo not drawn),inactive,–
Nc1c(Cl)cc([N+](=O)[O-])cc1Cl,inactive,–

SMILES,outcome,AC50
CCCSP(=O)(OCC)SCCC,inactive,–
O=[N+]([O-])c1cc(C(F)(F)F)c(Cl)c([N+](=O)[O-])c1Nc1ncc(C(F)(F)F)cc1Cl,inactive,–
CCC(CC)Nc1c([N+](=O)[O-])cc(C)c(C)c1[N+](=O)[O-],inactive,–
CNc1cnn(-c2cccc(C(F)(F)F)c2)c(=O)c1Cl,inactive,–
CNC(=O)Oc1cccc2c1OC(C)(C)O2,inactive,–
CCOP(=S)(OCC)OC(Cl)C(Cl)(Cl)Cl (stereo not drawn),inactive,–
CCC(=O)Nc1ccc(Cl)c(Cl)c1,inactive,–
CSc1nc(NC(C)C)nc(NC(C)C)n1,inactive,–
CCOP(=O)(NC(C)C)Oc1ccc(SC)c(C)c1 (stereo not drawn),inactive,–
CCCOc1nn(C(=O)NS(=O)(=O)c2ccccc2C(=O)OC)c(=O)n1C,inactive,–
CCCCSP(=O)(SCCCC)SCCCC,–,83.3 µM (active)
N#CSCSC#N,inactive,–
C#CCC1=C(C)C(OC(=O)C2C(C=C(C)C)C2(C)C)CC1=O (stereo not drawn),–,93.4 µM (active)
COP(=O)(OC)C(O)C(Cl)(Cl)Cl (stereo not drawn),inactive,–
CC1(C(=O)Nc2ccc(O)c(Cl)c2Cl)CCCCC1,inactive,–
CNC(=O)ON=C(SC)C(=O)N(C)C,inactive,–
CCCCOC(=O)[C@@H](C)Oc1ccc(Oc2ccc(C#N)cc2F)cc1,inactive,–
